Data from the supplement of paper PMC10849652.
About 7,900 targets were measured; listed, in parts, are those with a hit and a random draw of the rest. About 0.6% of all pairs of compound and target were hits. Values without a mark were called inactive.

What was measured:
Assay in all cases: log2 fold change, soluble protein after heating vs DMSO (PISA); higher = thermal stabilisation; K562 cells, 10 uM, 30 min; active = over 0.2 and 3.5 SD of the protein, either way, in both replicates (recomputed)
IRAK-1-4 Inhibitor I = compound: C1COCCN1CCN2C3=CC=CC=C3N=C2NC(=O)C4=CC(=CC=C4)[N+](=O)[O-] [IRAK-1-4 Inhibitor I]
Method in brief: (§1)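 Values are thermal stability changes relative to control samples and are taken from duplicates. They are stated as log2 fold changes. Before quantification by TMTpro 16plex LC-MS/MS with equalised channel sums, K562 cells at 2×10^6 cells/mL were treated with 10 μM compound for 30 min, heated in aliquots for 3 min across 48°C-58°C, pooled, extracted in PBS with 0.5% NP-40 at 4°C, and centrifuged at 21,000xg for 90 min to give the soluble supernatant.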

ibrutinib = compound: C=CC(=O)N1CCC[C@@H](n2nc(-c3ccc(Oc4ccccc4)cc3)c3c(N)ncnc32)C1 [ibrutinib]
Method in brief: as §1

[1] = compound: CC(=O)c1cnc2ccc(-c3cc(Cl)c(O)c(Cl)c3)nc2c1N[C@H]1CC[C@H](CN(C)C)CC1
Method in brief: as §1

ralimetinib = compound: CC(C)(C)Cn1c(N)nc2ccc(-c3[nH]c(C(C)(C)C)nc3-c3ccc(F)cc3)nc21 [ralimetinib]
Method in brief: as §1

[2] = compound: CC(C)(O)CC(=O)NCCn1ccc2ncnc(Nc3ccc(Oc4cccc(C(F)(F)F)c4)c(Cl)c3)c21
Method in brief: as §1

[3] = compound: CC(C)C1=C2N=C(C=C(N2N=C1)NCC3=CC=CC=C3)NCCCCCCN
Method in brief: as §1

[4] = compound: CC(C)C[C@@H](C=O)NC(=O)[C@H](CC(C)C)NC(=O)[C@H](CC(C)C)NC(=O)OCc1ccccc1
Method in brief: as §1

pinometostat = compound: CC(C)N(C[C@H]1O[C@@H](n2cnc3c(N)ncnc32)[C@H](O)[C@@H]1O)[C@H]1C[C@@H](CCc2nc3cc(C(C)(C)C)ccc3[nH]2)C1 [pinometostat]
Method in brief: as §1

[5] = compound: CC1=C(C(CC(=O)N1)C2=CC=C(C=C2)C(F)(F)F)C(=O)NC3=C(C=C4C(=C3)C=NN4)F
Method in brief: as §1

[6] = compound: CC1=C(C2=C(C=C1)C(=O)C3=CC=CC=C3N2CCCN)C
Method in brief: as §1

[7] = compound: CC1=C(C=C(C=C1)NC(=O)C2=CC(=CC=C2)C(C)(C)C#N)NC3=CC4=C(C=C3)N=CN(C4=O)C
Method in brief: as §1

[8] = compound: CC1=C(C=C(C=C1)NC(=O)C2=CC(=CC=C2)N(C)C)NC(=O)C3=CC=C(C=C3)O
Method in brief: as §1

[9] = compound: CC1=CC=C(C=C1)SC2=C3C=C(SC3=CN=C2)C(=O)N
Method in brief: as §1

[10] = compound: CC1=NC(=CC=C1)C2=C(N=C(N2)C(C)(C)C)C3=CC4=NC=CN=C4C=C3
Method in brief: as §1

Nexturastat A = compound: CCCCN(Cc1ccc(C(=O)NO)cc1)C(=O)Nc1ccccc1 [Nexturastat A]
Method in brief: as §1

vemurafenib = compound: CCCS(=O)(=O)Nc1ccc(F)c(C(=O)c2c[nH]c3ncc(-c4ccc(Cl)cc4)cc23)c1F [vemurafenib]
Method in brief: as §1

[11] = compound: CCCS(=O)(=O)Nc1ccc(F)c(C(=O)c2c[nH]c3ncc(Cl)cc23)c1F
Method in brief: as §1

[12] = compound: CCCc1cc(C)[nH]c(=O)c1CNC(=O)c1cc(-c2ccnc(N3CCN(C)CC3)c2)cc2c1cnn2C(C)C
Method in brief: as §1

givinostat = compound: CCN(CC)Cc1ccc2cc(COC(=O)Nc3ccc(C(=O)NO)cc3)ccc2c1 [givinostat]
Method in brief: as §1

barasertib = compound: CCN(CCCOc1ccc2c(Nc3cc(CC(=O)Nc4cccc(F)c4)[nH]n3)ncnc2c1)CCOP(=O)(O)O [barasertib]
Method in brief: as §1

Sequence of UniProt O00258 (O00258 whole entry, looked up): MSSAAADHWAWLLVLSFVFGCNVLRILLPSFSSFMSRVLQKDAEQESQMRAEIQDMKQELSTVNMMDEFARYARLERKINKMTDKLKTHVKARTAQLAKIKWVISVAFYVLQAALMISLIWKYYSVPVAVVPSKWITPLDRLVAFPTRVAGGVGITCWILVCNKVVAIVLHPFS
Sequence of UniProt O43379 (O43379 whole entry, looked up): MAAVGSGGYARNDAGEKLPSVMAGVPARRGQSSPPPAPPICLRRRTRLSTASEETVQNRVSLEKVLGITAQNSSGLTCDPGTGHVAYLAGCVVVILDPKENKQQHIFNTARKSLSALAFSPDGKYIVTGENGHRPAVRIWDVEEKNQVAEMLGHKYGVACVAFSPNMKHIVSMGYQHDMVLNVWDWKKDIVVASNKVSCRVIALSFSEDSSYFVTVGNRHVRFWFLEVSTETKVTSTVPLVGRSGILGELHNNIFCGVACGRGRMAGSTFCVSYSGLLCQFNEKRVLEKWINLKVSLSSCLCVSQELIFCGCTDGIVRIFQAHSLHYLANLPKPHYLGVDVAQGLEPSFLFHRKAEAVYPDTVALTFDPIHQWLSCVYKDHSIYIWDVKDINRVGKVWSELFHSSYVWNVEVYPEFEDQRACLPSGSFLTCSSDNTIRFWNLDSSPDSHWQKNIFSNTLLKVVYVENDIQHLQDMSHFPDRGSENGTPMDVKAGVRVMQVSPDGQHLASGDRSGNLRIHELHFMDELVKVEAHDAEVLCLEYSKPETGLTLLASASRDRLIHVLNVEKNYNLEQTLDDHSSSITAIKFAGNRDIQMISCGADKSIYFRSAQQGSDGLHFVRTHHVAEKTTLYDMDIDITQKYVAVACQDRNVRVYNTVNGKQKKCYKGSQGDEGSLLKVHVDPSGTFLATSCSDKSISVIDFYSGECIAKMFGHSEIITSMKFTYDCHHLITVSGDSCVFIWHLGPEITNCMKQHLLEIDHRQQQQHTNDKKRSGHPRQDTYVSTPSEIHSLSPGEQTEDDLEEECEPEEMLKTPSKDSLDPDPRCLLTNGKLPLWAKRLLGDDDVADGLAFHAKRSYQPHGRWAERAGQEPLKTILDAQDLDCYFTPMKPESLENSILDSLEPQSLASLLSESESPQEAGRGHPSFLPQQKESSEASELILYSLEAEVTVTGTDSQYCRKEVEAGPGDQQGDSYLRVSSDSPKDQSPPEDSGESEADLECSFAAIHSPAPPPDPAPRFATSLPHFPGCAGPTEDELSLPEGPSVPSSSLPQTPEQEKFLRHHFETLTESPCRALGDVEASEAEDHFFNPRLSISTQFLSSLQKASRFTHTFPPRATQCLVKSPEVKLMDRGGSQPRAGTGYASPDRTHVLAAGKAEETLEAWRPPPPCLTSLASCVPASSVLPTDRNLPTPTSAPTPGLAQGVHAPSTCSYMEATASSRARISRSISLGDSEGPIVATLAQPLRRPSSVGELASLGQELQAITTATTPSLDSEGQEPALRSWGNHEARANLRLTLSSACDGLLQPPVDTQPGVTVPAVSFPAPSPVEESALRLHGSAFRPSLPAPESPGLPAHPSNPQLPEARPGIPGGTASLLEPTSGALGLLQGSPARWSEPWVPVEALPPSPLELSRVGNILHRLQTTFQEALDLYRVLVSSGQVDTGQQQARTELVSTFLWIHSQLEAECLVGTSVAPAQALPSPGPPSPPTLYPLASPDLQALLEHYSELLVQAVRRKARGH
Sequence of UniProt Q9HAD4 (Q9HAD4 whole entry, looked up): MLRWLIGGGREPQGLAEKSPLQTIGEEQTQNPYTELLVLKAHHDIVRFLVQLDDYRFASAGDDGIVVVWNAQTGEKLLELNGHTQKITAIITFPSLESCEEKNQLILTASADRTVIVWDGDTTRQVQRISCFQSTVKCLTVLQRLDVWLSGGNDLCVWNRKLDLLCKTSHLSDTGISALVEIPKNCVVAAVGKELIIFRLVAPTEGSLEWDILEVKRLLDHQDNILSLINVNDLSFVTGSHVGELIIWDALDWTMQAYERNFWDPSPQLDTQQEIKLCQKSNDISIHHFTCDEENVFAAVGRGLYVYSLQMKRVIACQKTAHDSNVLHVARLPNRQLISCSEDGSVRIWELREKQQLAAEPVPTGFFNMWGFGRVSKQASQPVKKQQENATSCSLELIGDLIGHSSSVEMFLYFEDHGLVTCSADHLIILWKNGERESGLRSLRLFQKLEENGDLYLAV
Sequence of UniProt Q6NXR4 (Q6NXR4 whole entry, looked up): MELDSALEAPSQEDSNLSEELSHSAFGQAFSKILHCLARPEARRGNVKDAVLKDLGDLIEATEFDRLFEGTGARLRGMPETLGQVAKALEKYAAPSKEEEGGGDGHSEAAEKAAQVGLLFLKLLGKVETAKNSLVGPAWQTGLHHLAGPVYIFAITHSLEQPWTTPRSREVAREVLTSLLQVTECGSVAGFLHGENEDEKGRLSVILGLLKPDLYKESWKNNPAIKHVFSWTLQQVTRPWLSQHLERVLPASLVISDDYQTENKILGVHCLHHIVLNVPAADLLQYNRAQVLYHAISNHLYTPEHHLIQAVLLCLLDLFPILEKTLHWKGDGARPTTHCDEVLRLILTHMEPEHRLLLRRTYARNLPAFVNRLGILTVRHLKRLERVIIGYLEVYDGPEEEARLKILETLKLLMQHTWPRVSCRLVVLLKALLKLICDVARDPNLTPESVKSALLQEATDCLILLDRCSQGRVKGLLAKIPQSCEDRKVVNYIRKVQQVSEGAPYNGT
Sequence of WASHC2C, A0A096LPC5 (A0A096LPC5 whole entry, looked up): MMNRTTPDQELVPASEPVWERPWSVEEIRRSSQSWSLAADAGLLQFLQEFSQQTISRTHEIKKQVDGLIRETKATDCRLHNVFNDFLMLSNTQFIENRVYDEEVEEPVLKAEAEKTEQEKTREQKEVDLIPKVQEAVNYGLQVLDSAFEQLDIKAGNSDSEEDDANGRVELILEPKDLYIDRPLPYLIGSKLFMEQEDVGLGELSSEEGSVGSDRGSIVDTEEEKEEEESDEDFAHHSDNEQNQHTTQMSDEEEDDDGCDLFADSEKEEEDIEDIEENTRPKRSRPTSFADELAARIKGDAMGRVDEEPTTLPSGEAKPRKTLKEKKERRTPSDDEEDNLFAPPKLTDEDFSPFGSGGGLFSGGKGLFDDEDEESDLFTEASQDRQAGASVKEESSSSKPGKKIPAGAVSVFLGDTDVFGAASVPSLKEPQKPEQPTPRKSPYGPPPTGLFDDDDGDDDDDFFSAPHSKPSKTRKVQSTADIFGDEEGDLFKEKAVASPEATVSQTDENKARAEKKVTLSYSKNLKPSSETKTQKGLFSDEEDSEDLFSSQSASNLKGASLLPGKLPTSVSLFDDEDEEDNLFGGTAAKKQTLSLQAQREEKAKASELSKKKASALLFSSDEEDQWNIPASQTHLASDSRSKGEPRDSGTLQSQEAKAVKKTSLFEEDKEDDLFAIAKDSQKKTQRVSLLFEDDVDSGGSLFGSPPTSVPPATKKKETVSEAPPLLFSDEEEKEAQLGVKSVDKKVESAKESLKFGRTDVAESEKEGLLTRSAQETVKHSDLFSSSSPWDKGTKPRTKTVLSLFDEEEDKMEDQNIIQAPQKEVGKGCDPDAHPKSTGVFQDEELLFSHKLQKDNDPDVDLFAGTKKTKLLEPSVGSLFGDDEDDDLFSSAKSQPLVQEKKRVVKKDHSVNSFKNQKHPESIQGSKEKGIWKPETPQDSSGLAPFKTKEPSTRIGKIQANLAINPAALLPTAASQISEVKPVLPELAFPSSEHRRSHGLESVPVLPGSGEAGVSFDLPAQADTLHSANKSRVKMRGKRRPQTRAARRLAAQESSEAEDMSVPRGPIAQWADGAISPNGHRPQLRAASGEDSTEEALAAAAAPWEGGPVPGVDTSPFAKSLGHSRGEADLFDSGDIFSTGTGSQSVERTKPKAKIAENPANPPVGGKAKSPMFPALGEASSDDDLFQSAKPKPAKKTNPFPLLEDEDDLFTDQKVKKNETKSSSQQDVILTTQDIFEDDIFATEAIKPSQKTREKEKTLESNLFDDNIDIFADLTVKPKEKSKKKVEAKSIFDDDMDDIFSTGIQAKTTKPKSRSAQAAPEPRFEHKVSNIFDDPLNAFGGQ
Sequence of UniProt Q99757 (Q99757 whole entry, looked up): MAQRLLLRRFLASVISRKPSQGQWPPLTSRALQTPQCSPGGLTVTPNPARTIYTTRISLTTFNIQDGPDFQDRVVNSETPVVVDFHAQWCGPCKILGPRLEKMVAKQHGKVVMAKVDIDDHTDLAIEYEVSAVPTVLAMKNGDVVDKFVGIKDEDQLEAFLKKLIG
Sequence of UniProt Q9Y6I4 (Q9Y6I4 whole entry, looked up): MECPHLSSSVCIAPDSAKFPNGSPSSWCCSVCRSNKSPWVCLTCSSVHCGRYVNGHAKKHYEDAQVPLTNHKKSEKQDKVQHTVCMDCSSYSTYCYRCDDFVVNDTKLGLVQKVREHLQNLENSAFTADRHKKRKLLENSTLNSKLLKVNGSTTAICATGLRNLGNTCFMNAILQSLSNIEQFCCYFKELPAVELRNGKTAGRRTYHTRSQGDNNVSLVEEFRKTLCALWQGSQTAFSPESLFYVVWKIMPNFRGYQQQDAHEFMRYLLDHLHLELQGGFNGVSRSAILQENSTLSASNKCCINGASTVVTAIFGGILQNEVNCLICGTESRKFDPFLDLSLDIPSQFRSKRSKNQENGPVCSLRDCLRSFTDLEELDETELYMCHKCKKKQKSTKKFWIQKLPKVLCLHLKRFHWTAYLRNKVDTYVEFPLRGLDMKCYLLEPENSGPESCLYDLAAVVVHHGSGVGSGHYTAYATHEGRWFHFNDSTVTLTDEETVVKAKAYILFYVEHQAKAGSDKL

Target	log2 fold change (IRAK-1-4 Inhibitor I)	log2 fold change (ibrutinib)	log2 fold change [1]	log2 fold change (ralimetinib)	log2 fold change [2]	log2 fold change [3]	log2 fold change [4]	log2 fold change (pinometostat)	log2 fold change [5]	log2 fold change [6]	log2 fold change [7]	log2 fold change [8]	log2 fold change [9]	log2 fold change [10]	log2 fold change (Nexturastat A)	log2 fold change (vemurafenib)	log2 fold change [11]	log2 fold change [12]	log2 fold change (givinostat)	log2 fold change (barasertib)
WASHC2C, A0A096LPC5	0.01	-0.005	-0.159	-0.035	0.085	-0.214	0.057	0.008	-0.033	-0.125	-0.059	0.062	-0.107	-0.041	0	0.039	-0.206	-0.101	-0.012	-0.037
WDR62 isoform 4 (UniProt O43379)	0.085	-0.069	-0.579 (active)	0.003	-0.003	-0.085	0.042	0.062	0.063	-0.176	-0.123	-0.015	-0.055	-0.033	0.029	0.008	0.053	-0.014	0.022	0.032
UTP14A (UniProt Q9BVJ6)	-0.13	-0.026	0.088	0.11	0.007	-0.113	0.154	0.262	0.065	-0.708 (active)	0.028	0.008	-0.002	-0.068	0.194	-0.066	0.028	0.109	0.048	-0.112
WDR41 (UniProt Q9HAD4)	-0.024	-0.022	-0.023	-0.036	-0.077	-0.271 (active)	-0.026	0.012	0.127	-0.001	0.044	0	-0.007	0.001	0.002	0.008	0.036	-0.011	-0.04	0.033
TTI2 (UniProt Q6NXR4)	-0.032	-0.006	0.005	0.033	-0.196	-0.079	0.032	0.016	-0.044	0.033	0.021	-0.039	0.024	0.023	0.113	0.047	0.06	-0.018	0.135	-0.028
WRB (UniProt O00258)	0.006	0.014	-0.074	0.004	0.015	0.043	-0.043	-0.032	-0.006	0.011	-0.046	-0.11	-0.007	-0.023	-0.25 (active)	0.108	-0.037	-0.074	0.032	-0.014
USP3 (UniProt Q9Y6I4)	0.035	-0.083	-0.126	-0.013	-0.107	-0.146	-0.145	-0.075	0.006	-0.006	0.026	-0.016	0.085	0.069	0.01	0.112	0.192	-0.069	-0.022	0.067
TXN2 (UniProt Q99757)	0.081	0.021	0.072	-0.093	0.079	0.086	-0.029	-0.048	0.086	0.041	-0.05	-0.018	-0.009	0.036	0.093	0.006	-0.048	0.095	-0.046	0.009
